From PubChem
Only some compounds are listed: those with a hit (about 19% of all), similar ones and a draw of the others.
SW480 rerep: induces DNA re-replication in SW480 colon adenocarcinoma cells; SW480 DNA re-replication, Hoechst DNA content imaging, 48 h; Potency, µM (titrated, usually from 46.1 µM), inactives show at the highest dose re-replication activation, hits mostly activators; AID 624297; 340,000 tested, 1.8% active; note: potency is the fitted concentration of half-maximal effect; % of control where 0% means no effect; nearly all actives have a fitted effect of over 55% in size
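Treated cells incubate 48 hr (37 C, 5% CO2), are stained 40 min with Hoechst, and nuclear fluorescence is enumerated; a rise in nuclei with high DNA signal marks re-replication.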
MCF10A rerep: DNA re-replication induction in MCF 10a cells. 350,000 tested, 2.9% active. MCF 10A DNA re-replication, Hoechst nuclear intensity, 48 h. Potency, µM (series often up to 46.1 µM), without a hit: at the top dose activity, positive = re-replication, hits mostly activators; note: potency is the fitted concentration of half-maximal effect; % of control where 0% means no effect; nearly all actives have a fitted effect of over 50% in size
DT40 TDP1 CPT: growth inhibition of DT40 Tdp1-/-;hTDP1 cells with camptothecin (screen for TDP1 inhibitors); 420,000 tested, 12% active; chicken DT40 Tdp1-/-;hTDP1 cells + 20 nM CPT, ATP luminescence, 48 h; Potency, µM (series often up to 46.2 µM), without a hit: at the top dose activity change, negative = growth inhibition, most hits filed as inhibitors; note: potency is the fitted concentration of half-maximal effect; % is set by controls: 0 for no effect and ±100 for the full control effect; nearly all actives have a fitted effect of over 55% in size
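Chicken DT40 Tdp1-/- cells stably complemented with human TDP1 were seeded at 400 cells/well in medium containing 20 nM camptothecin, exposed to pin-transferred compounds, and grown at 37 °C for at least 48 hr. Viability was read as ATP luminescence.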
TDP1 cell noCPT: qHTS for Inhibitors of human tyrosyl-DNA phosphodiesterase 1 (TDP1): qHTS in cells in absence of CPT; Potency, µM (highest dose often 46.2 µM), for the others: at the highest dose activity change, negative = growth inhibition, usual class: inhibitors; 420,000 tested, 15% active; DT40 Tdp1-/- hTDP1 cells, no CPT, ATP luminescence, 48 h; AID 686978, 2013; note: potency is the fitted concentration of half-maximal effect; % is set by controls: 0 for no effect and ±100 for the full control effect; nearly all actives have a fitted effect of over 55% in size
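A cellular qHTS used chicken DT40 cells lacking endogenous Tdp1 but carrying stably transfected human TDP1. Compounds were applied without camptothecin, and cell growth kinetics were judged by ATP-dependent luminescence after ≥48 hr.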
IL1B secr inh: inhibitors of inflammasome signaling (IL-1 beta secretion). THP-1 LPS/ATP IL-1B secretion, AlphaLISA, 16 h; active compounds read low. activity change, % at 57.5 µM. 360,000 tested, 4.7% active; in the data active = activity change below about -50%; inconclusive = mostly about -30% to -49%; note: % is set by controls: 0 for no effect and ±100 for the full control effect
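THP-1 cells pretreated 1 hr with compounds (up to 57.5 uM final), then stimulated with LPS (250 ng/mL final) plus ATP (1.25 mM final); secreted IL-1B measured by AlphaLISA after 16 hr, decreased signal indicating inhibition.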
Chronic BCR inh: blocks chronic active B-cell receptor signaling | AID 493014 | Potency, µM (series often up to 46.1 µM), inactives show at the highest dose activity change, negative = inhibition, hits mostly inhibitors | 340,000 tested, 0.05% active | ABC-DLBCL IkBa-CBG/CBR reporter, luminescence ratio, 4 h; active = well fitted inhibition curve with a large enough effect in the signal ratio, with a control signal flat, not every such curve was filed as active; inconclusive = small, poorly fitted or top-dose-only effect, or effect the other way, or a change in a side signal; the % refers to the signal ratio;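 note: potency is the fitted concentration of half-maximal effect; plate controls were basal doxycycline-induced cells for no effect and cells given 10 µM MG132 for full effect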
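TMD8 human ABC-DLBCL cells with doxycycline-inducible IκBα–green luciferase fusion and unfused red luciferase, in 0.5% FBS medium; compounds up to 46 uM, 4 h at 37C. Green/red luminescence ratio, filter-overlap corrected, fitted to concentration-response curves.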
Active calls of the source: *; u = inconclusive; x = no result shown; [ ] = dose if it differs, or a comment. Unless noted, calls come from the whole dose curve; as a rule, active = well fitted curve in the direction sought with a large enough effect; inconclusive = small, poorly fitted or top-dose-only effect, or another doubt; inactive = no such curve, though single readings can be large; an effect the other way counts as inactive or inconclusive.

SMILES	SW480 rerep	MCF10A rerep	DT40 TDP1 CPT	TDP1 cell noCPT	IL1B secr inh	Chronic BCR inh
COCCc1nn2c(=O)cc(COC(=O)c3ccccc3C)nc2s1	x	x	0%	-19%	x	x
COc1ccc(-c2noc(N3CCC(C(=O)NCCCN4CC(C)CC(C)C4)CC3)n2)cc1 (centres undefined)	0%	4%	3.7µM*	u	-13	-15%
Cn1c(SCC(=O)NC(=O)Cc2ccccc2)nnc1-c1ccc(F)cc1	-17%	-14%	-1%	-9%	17	-1%
O=C(CCCOC(=O)c1ccc(O)cc1O)c1ccc(Br)cc1	1%	u	u	23µM*	3	-8%
Cc1cccc2cc(CN(C(=O)c3ccc(-c4ccc(F)cc4)cc3)C3CC3)c(N3CCC(O)CC3)nc12	x	x	u	23µM*	x	x
COc1ccc(N(Cc2cccs2)C(=O)c2ccc(Br)o2)cc1	x	x	15µM*	18µM*	x	x
O=C1C=C(c2cccc(Br)c2)C[C@@H](c2ccc3c(c2)OCO3)C1	-3%	21%	u	23µM*	-4	2%
COc1ccc(OC)c(C2C(C(=O)N3CCCCC3)=C(C)Nc3nc4ccccc4n32)c1 (centres undefined)	x	x	-2%	-2%	x	x
COc1ccc(/C=N/Nc2nc(Nc3ccccc3)nc(N3CCCCC3)n2)cc1OC	1%	9%	u	21µM*	-16	u
CCCC(C)c1oc(=O)cc(O)c1C (centres undefined)	u	-18%	-8%	-12%	25	7%
O=C(CN1CCCCC1)NC(=O)NC1CCCC1	-3%	4%	0%	2%	19	u
CCC(C(=O)NCCc1c[nH]c2cc(OC)ccc12)c1ccccc1 (centres undefined)	-1%	3%	-8%	u	-6	2%
Nc1ncnc2c1ncn2[C@@H]1O[C@H](COP(=O)(O)OP(=O)(O)OC[C@H]2OC(O)[C@H](O)[C@@H]2O)[C@@H](O)[C@H]1O (some centres undefined)	x	x	-20%	u	x	x
O=C(Cc1ccc(F)cc1)NCCS(=O)(=O)N1CCN(c2cccc(Cl)c2)CC1	u	5%	u	u	-13	0%
O=C(/C=C/c1ccc(Cl)cc1)NC1CC2CCC1C2 (centres undefined)	-3%	1%	-1%	u	-99*	u
Cc1nc2c(-c3ccc(F)cc3)cnn2c(N)c1-c1ccccc1	u	u	u	u	-73*	u
COc1ccc(S(=O)(=O)Nc2ccccc2C(=O)NCc2cccnc2)cc1OC	-14%	0%	1%	9%	19	9%
C=CCNc1ncnc2c1ncn2[C@H]1CN(CCc2ccccc2)C[C@@H](CO)O1	x	x	u	-29%	-4	x
Cc1cc(Cl)ccc1C(=O)C1CCCN(C(=O)c2cc(C(C)C)no2)C1 (centres undefined)	13%	13%	u	-22%	-15	u
O=C1Nc2ccccc2C(=O)C1(Cl)Cc1ccccc1 (centres undefined)	u	u	6.5µM*	5.2µM*	9	-4%
Cc1c(C(=O)NCc2cccc(Cl)c2)sc(=O)n1Cc1ccc(F)cc1	x	x	u	u	-58*	x
CSc1nc(=NC(C)=O)ss1	-6%[9.22 µM]	29%	u	35µM*	-3	9%
O=[N+]([O-])CC(c1ccccc1)c1c[nH]c2ccccc12 (centres undefined)	169%	15µM*	7.3µM*	5.8µM*	5	x
CCC(=O)OCC(=O)[C@@]1(OC(=O)CC)[C@H](C)C[C@H]2[C@H]3[C@H]([C@@H](O)C[C@@]21C)[C@@]1(C)C=CC(=O)C=C1C[C@H]3Cl	x	x	-28%[21.1 µM]	-29%[21.1 µM]	x	x
